# High-throughput results from PubChem BioAssay.
# DT40 TDP1 no CPT = qHTS for Inhibitors of human tyrosyl-DNA phosphodiesterase 1 (TDP1): qHTS in cells in absence of CPT; Potency, µM (top dose mostly 46.2 µM), inactives show at the highest dose activity change, negative = growth inhibition, hits mostly inhibitors; actives 15% (n = 420,000); AID 686978, 2013; DT40 Tdp1-/- hTDP1 cells, no CPT, ATP luminescence, 48 h; also: potency is read from the fitted curve at half-maximal effect; % is scaled to controls: 0 for no effect and ±100 for the full control effect; nearly all actives have a fitted effect of over 55% in size
#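 Chicken DT40 Tdp1-/- cells complemented with human TDP1, screened without camptothecin (DMSO vehicle only), 400 cells/well. Compounds pin-transferred, cells incubated at 37 °C for at least 48 hr. Growth read as ATP-dependent luminescence (CellTiter-Glo, 30 min at RT).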
# IL-1B inflam inh = inhibitors of inflammasome signaling (IL-1 beta secretion) | actives 4.7% (n = 360,000) | THP-1 LPS/ATP IL-1B secretion, AlphaLISA, 16 h; stronger effect = lower value | activity change, % at 57.5 µM; in the data active = activity change below about -50%; inconclusive = mostly about -30% to -49%; also: % is scaled to controls: 0 for no effect and ±100 for the full control effect
#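 THP-1 cells pretreated 1 hr with compounds (up to 57.5 uM final), then stimulated with LPS (250 ng/mL final) plus ATP (1.25 mM final); secreted IL-1B measured by AlphaLISA after 16 hr, decreased signal indicating inhibition.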
# MCF10A rerep = inducers of DNA re-replication in MCF 10A breast cells | actives 2.9% (n = 350,000) | AID 624296 | MCF 10A DNA re-replication, Hoechst nuclear intensity, 48 h | Potency, µM (highest dose often 46.1 µM), for inactives: top-dose activity, positive = re-replication, actives largely listed as activators; also: potency is read from the fitted curve at half-maximal effect; % of control where 0% means no effect; nearly all actives have a fitted effect of over 50% in size
# DT40 TDP1 CPT = DT40-hTDP1 cell growth loss with CPT; chicken DT40 Tdp1-/-;hTDP1 cells + 20 nM CPT, ATP luminescence, 48 h; Potency, µM (series often up to 46.2 µM), for inactives: at the top dose activity change, negative = growth inhibition, hits mostly inhibitors; actives 12% (n = 420,000); AID 686979; also: potency is read from the fitted curve at half-maximal effect; % is scaled to controls: 0 for no effect and ±100 for the full control effect; nearly all actives have a fitted effect of over 55% in size
#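 Chicken DT40 Tdp1-/- cells stably complemented with human TDP1 were seeded at 400 cells/well in medium containing 20 nM camptothecin, exposed to pin-transferred compounds, and grown at 37 °C for at least 48 hr. Viability was read as ATP luminescence.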
# BCR signal inh = blocks chronic active B-cell receptor signaling; Potency, µM (highest dose often 46.1 µM), without a hit: at the top dose activity change, negative = inhibition, most hits filed as inhibitors; actives 0.05% (n = 340,000); ABC-DLBCL IkBa-CBG/CBR reporter, luminescence ratio, 4 h; AID 493014; active = well fitted inhibition curve with a large enough effect in the signal ratio, with a control signal flat, not every such curve was filed as active; inconclusive = small, poorly fitted or top-dose-only effect, or effect the other way, or a change in a side signal; the % refers to the signal ratio;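 also: potency is read from the fitted curve at half-maximal effect; plate controls were basal doxycycline-induced cells for no effect and cells given 10 µM MG132 for full effect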
#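 Concentration-response series (up to 46 uM) were applied to TMD8 dual-reporter cells for 4 h at 37C with doxycycline. Green/red ratio, after filter-overlap correction, defined %Activity; red signal alone was normalised to basal cells and zero luminescence.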
# SW480 rerep = DNA re-replication induction in SW480 cells | SW480 DNA re-replication, Hoechst DNA content imaging, 48 h | Potency, µM (titrated, usually from 46.1 µM), for the others: at the highest dose re-replication activation, usual class: activators | actives 1.8% (n = 340,000) | AID 624297; also: potency is read from the fitted curve at half-maximal effect; % of control where 0% means no effect; nearly all actives have a fitted effect of over 55% in size
#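 DNA re-replication was detected as more nuclei of elevated Hoechst intensity after 48 hr exposure to compound (23 nL pinned per well of 250 cells).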
# * = called active by the depositor; ? = inconclusive; nt = not tested or not shown; [ ] = dose if it differs, or a comment. In the library only some 19% were active in any assay of this set; here they are far more common. Unless noted, calls follow the shape of the dose curve; as a rule, active = well fitted curve in the direction sought with a large enough effect; inconclusive = small, poorly fitted or top-dose-only effect, or another doubt; inactive = no such curve, though single readings can be large; an effect the other way counts as inactive or inconclusive.
SMILES,DT40 TDP1 no CPT,IL-1B inflam inh,MCF10A rerep,DT40 TDP1 CPT,BCR signal inh,SW480 rerep
Cc1cc(NCCCN(C)C)n2nc(-c3cccs3)cc2n1,?,-109*,1%,-2%,?,-6%
O=S1(=O)NC(CC2=CCCCC2)C2CCCCC2O1 (centres undefined),-25%,13,-6%,7.3µM*,-1%,3%
CCCC(=O)NC(c1cccc([N+](=O)[O-])c1)c1ccc2cccnc2c1O (centres undefined),2.9µM*,58,nt,12µM*,nt,nt
CCOC(=O)C1CCN(c2nc3c(S(=O)(=O)c4ccccc4)nnn3c3ccc(Cl)cc23)CC1,15µM*,nt,nt,23µM*,nt,nt
COCCNC(=O)c1cc2nc(-c3ccc(F)cc3)cc(C(F)(F)F)n2n1,8%,-15,-15%,1%,0%,-1%
CCOc1ccc2[nH]c(=O)c(CN(CCc3ccccc3)C(=O)c3cnccn3)cc2c1,16µM*,0,-3%,?,-1%,-1%
Cc1ccc(S(=O)(=O)CC(=O)N2CC(C)OC(C)C2)cc1 (centres undefined),3%,22,1%,0%,1%,-1%
CC1(C(=O)N2CC3(CC(c4cccc(NC(=O)COc5ccc(Cl)cc5)c4)=NO3)C[C@@H]2C(N)=O)CC1 (some centres undefined),15µM*,?,-1%,13µM*,?,5%
CCOc1ccccc1OCC(=O)NNC(=O)Cn1cnc2c1c(=O)n(C)c(=O)n2C,-7%,25,-5%,22%,4%,-3%
O=C(Nc1ccc(N2CCCC2)c(Cl)c1)c1ccc([N+](=O)[O-])o1,18µM*,-109*,2.9µM*,8.2µM*,?,4%
CCOc1ccc(CN2C(=O)c3ccccc3Sc3ccc(C(=O)NCCc4ccccc4)cc32)cc1,?,nt,nt,-28%,nt,nt
CCOC(=O)c1[nH]c(C)c(C(=O)NC(CC)Cc2ccccc2)c1C (centres undefined),16µM*,nt,nt,?,nt,nt
c1ccc(-c2cn(-c3ccccc3)c3ncnc(NCCCN4CCOCC4)c23)cc1,?,-86*,?,?,-18%,0%
CC(C)C(C(=O)Nc1ccncc1)c1ccc(Cl)cc1 (centres undefined),16µM*,27,-1%,?,-12%,?
COc1ccc2ccccc2c1CNC(C)c1ccccc1 (centres undefined),10µM*,-55*,-16%,7.3µM*,-4%,?
CCSc1ncc(Cl)c(C(=O)N(Cc2ccccc2)c2ccc(OC)cc2)n1,5.8µM*,nt,nt,?,nt,nt
CCN1C(=O)[C@H]2[C@@H](c3ccc(-c4ccc(F)cc4)cc3)N3CCCC[C@@]3(C(=O)OC)[C@H]2C1=O,?,-18,?,?,?,-2%
CCC1C(c2ccccc2)N(C)C(c2ccccc2)CC1(O)c1ccccc1 (centres undefined),23µM*,?,?,?,15%,?
O=C(c1ccc2c(c1)OCCO2)N(Cc1cccnc1)c1nc2ccc(Cl)cc2s1,-3%,nt,nt,-16%,nt,nt
CCN(CC)S(=O)(=O)c1ccc(NC(=O)C(C)N(c2ccc(OC)cc2)S(C)(=O)=O)cc1 (centres undefined),18µM*,-15,11%,?,15%,4%
N#C/C(=C\c1ccc(OCc2ccc(C(=O)O)cc2)cc1)C(=O)NCc1ccccc1,?,-25,-28%,-13%,-1%,-9%[1.84 µM]
COc1ccc(Cl)cc1NC(=O)c1c(NCc2ccc(C)o2)sc2c1CCCC2,21µM*,nt,nt,?,25%,nt
CCOC(=O)c1c(/N=C/N(C)C)sc(/C=N/Nc2ccccc2)c1-c1ccccc1,-22%,-4,21µM*,?,?,?
CCOc1ccc(N(CC(=O)NC2CC3CCC2C3)S(=O)(=O)c2ccc(C)cc2)cc1 (centres undefined),?,0,9%,16µM*,4%,?
CCCCOc1ccccc1C1CC(=O)Nc2ccc3ccccc3c21 (centres undefined),6.5µM*,nt,nt,12µM*,nt,nt
SMILES,DT40 TDP1 no CPT,IL-1B inflam inh,MCF10A rerep,DT40 TDP1 CPT,BCR signal inh,SW480 rerep
C[C@@H]1CC(=O)NN=C1c1ccc(NN=C(C#N)C#N)cc1,9.4µM*,nt,nt,11µM*,nt,nt
CS(=O)(=O)N(CC(=O)N1CCOCC1)c1ccccc1Br,-11%,-2,0%,-6%,7%,3%
O=C(COc1cccc(NC(=O)c2cccc([N+](=O)[O-])c2)c1)c1ccc(F)cc1,13µM*,?,?,?,-16%,-2%
CC(=O)c1csc(COc2ccc(Cl)cc2)n1,-28%,-7,-4%,?,?,-13%
O=C(COc1cccc(NC(=O)c2ccco2)c1)c1ccc(F)cc1,21µM*,0,0%,?,-16%,-2%
O=C(NCCCn1ccnc1)c1ccc(-c2cccc(C(F)(F)F)c2)o1,?,-14,7%,?,0%,-1%
CCN1CCN(C(=O)c2ccc(CS(=O)(=O)Cc3ccccc3C)o2)CC1,0%,6,2%,-13%,?,-5%
O=C(COC(=O)c1cccs1)NC1CCCC1,-13%,9,7%,5%,-1%,-23%
COc1ccc(N2CC(C(=O)N3CCCC(C)C3)CC2=O)cc1 (centres undefined),-1%,20,3%,-21%,4%,18µM*
CC1NS(=O)(=O)c2cc([N+](=O)[O-])ccc21 (centres undefined),-22%,16,nt,-5%,nt,nt
CCN(Cc1nc2cc(Cl)ccc2c(=O)[nH]1)C(=O)CN1C(=O)NC2(CCCCC2C)C1=O (centres undefined),-14%,7,14%,-12%,3%,?
CC(=O)c1c(C)oc2c(Br)cc(NS(=O)(=O)c3ccc(Br)cc3)cc12,nt,nt,nt,nt,11%,nt
CCN(CC)c1ccc(NC(=O)C2CCN(S(=O)(=O)c3c(C)noc3/C=C/c3ccccc3F)CC2)c(C)c1,16µM*,nt,nt,21µM*,nt,nt
OCc1ccc(-c2cccc3nccn23)cc1,-14%,2,nt,5%,nt,nt
COc1c2c(c(OC)c3ccccc13)[C@@]1(OC2)O[C@H](CCO)C[C@H](O)[C@H]1O,1%,0,nt,1%,nt,nt
CSc1ccc(CN2CCC2(C)C(=O)NC2CCN(Cc3ccccc3)CC2)cc1 (centres undefined),18µM*,-10,nt,26µM*,nt,nt
COc1cccc2sc(N(Cc3cccnc3)C(=O)c3ccc4c(c3)OCCO4)nc12,16µM*,nt,nt,?,nt,nt
Cc1c(C(=O)Oc2ccc(Br)cc2)sc2ncn(Cc3ccccc3F)c(=O)c12,-13%,nt,nt,-7%,?,nt
COC(=O)C1=C(C)NC(=O)/C1=C\c1cc(C)n(-c2ccc(F)cc2)c1C,-28%,?,4%,-5%,?,-10%
COc1ccc(CN2CCNC(=O)C2CC(=O)NCCN2CCCCC2=O)c(F)c1 (centres undefined),1%,9,9%,-16%,-1%,1%
